NALP1 inh: inhibitors of NALP1 inflammasome in yeast; S. cerevisiae NALP1/ASC/caspase-1 growth, X-gal OD620, 72 h; inhibition, % at 10 µM; 280,000 compounds, 0.61% hits; AID 2071; in the data active = inhibition mostly above about 24%, no sharp cut-off; inactive = mostly below about 32%
HDAC3 inh: blocks human histone deacetylase 3; recombinant HDAC3, fluorogenic peptide/trypsin coupled, fluorescence; inhibition, % at 8.3 µM; 320,000 compounds, 0.15% hits; AID 2718; in the data active = inhibition above about 26%, passing the limit was not always enough; inconclusive = no clear call, values can overlap the other calls
GASC-1 inh: blocks human GASC-1 demethylase activity | Q9H3R0 | GST-JMJD2C(1-420) H3K9me3 demethylation, DELFIA europium | inhibition, % at 2.35 µM | 330,000 compounds, 0.069% hits | AID 2099;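 active = more than half of a compound's replicate wells show inhibition beyond 50%, single wells judged on their own value; inconclusive = some, but no more than half, of replicates pass 50% inhibition; inactive = no replicate passes 50% inhibition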;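 also: signal counts dimethyl H3K9 product captured on neutravidin plate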
Target sequence (Q9H3R0 1-420 limits assumed): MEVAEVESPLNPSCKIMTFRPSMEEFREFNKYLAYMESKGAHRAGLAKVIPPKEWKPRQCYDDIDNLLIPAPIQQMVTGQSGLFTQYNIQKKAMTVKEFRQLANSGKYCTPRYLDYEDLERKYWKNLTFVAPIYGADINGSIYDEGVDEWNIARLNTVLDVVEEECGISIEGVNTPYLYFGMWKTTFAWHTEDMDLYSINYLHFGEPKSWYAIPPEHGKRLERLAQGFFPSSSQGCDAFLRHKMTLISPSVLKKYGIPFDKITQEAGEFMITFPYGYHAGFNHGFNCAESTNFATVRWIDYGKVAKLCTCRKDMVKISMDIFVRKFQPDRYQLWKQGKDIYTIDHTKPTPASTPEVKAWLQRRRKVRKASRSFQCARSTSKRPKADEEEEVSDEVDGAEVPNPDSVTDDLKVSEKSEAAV
NALP3 yeast inh: blocks the NALP3 inflammasome reconstituted in yeast; inhibition, % at 10 µM; Yeast reconstituted NLRP3/ASC/caspase-1, beta-gal luminescence, 24 h; 330,000 compounds, 0.39% hits;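 active = inhibition of 50% or more; inactive = inhibition below 50%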
Efflux pump inh: antifungal efflux pump inhibition, Nile Red retention; S. cerevisiae Candida pump triplex; inhibition, % at 10 µM; 330,000 compounds, 0.44% hits; AID 485275;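 active = plate passing quality check with inhibition over a set limit, or well fluorescence over plate mean plus 4 SD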;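 also: Nile Red retained in pooled yeast measured as flow cytometry median fluorescence; higher means more Nile Red kept so more efflux inhibition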
PolyA inhibitor: inhibitors of polyadenylation in S. cerevisiae | S. cerevisiae SKY197-pL101 polyadenylation reporter, beta-gal luminescence; efflux-impaired pdr1/pdr3 knockout yeast; score 100 = 6 SD above DMSO | activity score, % at 12 µM | 300,000 compounds, 0.02% hits;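 active = lowest replicate activity score at least 50, where 100 means six control SD above control mean; inconclusive = lowest score under 50 but half or more replicates reach 50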;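 also: yeast exposed to compound for 9 h at 30 °C; higher score means more reporter readthrough which indicates perturbed polyadenylation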
Yeast cmpd fluor: counter-screen for efflux pump inhibitors: compound fluorescence. shares compounds with Efflux pump inh. S. cerevisiae AD/pABC3, flow cytometry. fluorescence ratio to DMSO, % at 10 µM. 1,700 compounds, 4% hits;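 active = fluorescence ratio to DMSO above its plate's cutoff, the plate mean ratio plus 5 SD, cut at about 210% in these data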;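 also: unstained yeast with no Nile Red so the signal is compound autofluorescence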
Mdr1 pump inh: blocks the Candida albicans Mdr1 efflux pump in yeast | shares compounds with Efflux pump inh | S. cerevisiae AD/CaMDR1, Nile Red efflux, flow cytometry | inhibition, % at 10 µM | 1,700 compounds, 1% hits; in the data active = inhibition above about 26%;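 also: higher means more Nile Red retained so more efflux inhibition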
CaCdr2 efflux inh: inhibitors of Candida albicans Cdr2 efflux pump; shares compounds with Efflux pump inh; Nile Red retention ratio vs DMSO, % at 10 µM; S. cerevisiae AD/CaCDR2, Nile Red retention, flow cytometry; 1,700 compounds, 4% hits; in the data active = Nile Red retention ratio vs DMSO above about 190%;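 also: higher ratio means more blocking of Cdr2 efflux of the dye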
CaCdr1 efflux inh: inhibitors of Candida albicans Cdr1 efflux pump. shares compounds with Efflux pump inh. S. cerevisiae AD/CaCDR1, Nile Red efflux, flow cytometry. inhibition, % at 10 µM. 1,700 compounds, 1% hits;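 active = inhibition above the screen-wide mean plus twice its standard deviation, cut at about 32% in these data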
Of the large screens only hits and unclear results are named; the others gave an inactive call (follow-up assays come after a bar, where shown). An excerpt weighted towards active compounds, which were near 1.5% of everything screened.

CCCc1nn2c(=O)cc(CSCC(=O)Nc3ccc(F)cc3)nc2s1	Efflux pump inh 1.9 | Yeast cmpd fluor inactive | Mdr1 pump inh inactive | CaCdr2 efflux inh inactive | CaCdr1 efflux inh inactive
Cc1occc1C(=O)N(C)CC1CCCN(CCc2ccccc2F)C1 (centres undefined)	Efflux pump inh 5.0 | Yeast cmpd fluor inactive | Mdr1 pump inh inactive | CaCdr2 efflux inh inactive | CaCdr1 efflux inh inactive
CCN(CC)CCN(C(=O)c1ccc2c(c1)CCCC2)c1nc2ccc(F)cc2s1	none (no result: HDAC3 inh)
CCCCSC1=N/C(=C/c2ccsc2)C(=O)N1c1ccccc1	Efflux pump inh 5.8 | Yeast cmpd fluor inactive | Mdr1 pump inh inactive | CaCdr2 efflux inh inactive | CaCdr1 efflux inh inactive
Cc1cc(C)c(C(=O)CSC2=NC(N)=C(C#N)C3(CCCCC3)C2C(N)=O)cc1C (centres undefined)	Efflux pump inh 1.3 | Yeast cmpd fluor inactive | Mdr1 pump inh inactive | CaCdr2 efflux inh inactive | CaCdr1 efflux inh inactive
O=C(CSC1=Nc2ccccc2C2=NC(CC(=O)N3CCN(c4ccccc4)CC3)C(=O)N12)NCC1CCCO1 (centres undefined)	Efflux pump inh 0.8 | Yeast cmpd fluor inactive | Mdr1 pump inh inactive | CaCdr2 efflux inh inactive | CaCdr1 efflux inh inactive
COc1ccc(N/C=C/C(=O)c2ccc(Cl)cc2)cc1	Efflux pump inh 15.2 | Yeast cmpd fluor inactive | Mdr1 pump inh inactive | CaCdr2 efflux inh inactive | CaCdr1 efflux inh inactive
N#Cc1ncc(-c2ccc3c(c2)OCCOCCOCCOCCOCCO3)nc1C#N	none
CCc1sc(C(=O)Nc2ccc3c(c2)OCCO3)cc1Br	none
O=C(NCCCC1CCCC1)C1CCC(=O)N(Cc2cccc(F)c2)C1 (centres undefined)	none
O=C(NCCc1ccc(Cl)cc1)C1CCN(S(=O)(=O)c2ccc(-n3cnnn3)cc2)CC1	none
COC(=O)C(Cc1ccccc1)NCC(=O)Nc1cccc(Cl)c1C (centres undefined)	none
Cc1cc(C(=O)NNS(=O)(=O)c2ccc(C(C)(C)C)cc2)nn1C(C)(C)C	Efflux pump inh 0.6 | Yeast cmpd fluor inactive | Mdr1 pump inh inactive | CaCdr2 efflux inh inactive | CaCdr1 efflux inh inactive
Clc1ccc(-c2n[nH]c3c2CCCC3)cc1	none
COc1ccc(NC(=O)CSc2nnc(Cc3cccs3)n2-c2ccc(C)cc2)cc1	none | Yeast cmpd fluor inactive | Mdr1 pump inh inactive | CaCdr2 efflux inh inactive | CaCdr1 efflux inh inactive
CCc1ccc(S(=O)(=O)NCc2cn3cccc(C)c3n2)s1	none
O=S(=O)(c1cccc2nonc12)N1CCN(c2ccccc2F)CC1	Efflux pump inh 1.1 | Yeast cmpd fluor inactive | Mdr1 pump inh inactive | CaCdr2 efflux inh inactive | CaCdr1 efflux inh inactive
COc1ccc(-c2noc(COC(=O)c3ccco3)n2)cc1OC	none (no result: NALP1 inh, PolyA inhibitor)
CCCNC(=O)c1ccccc1NC(=O)COc1cccc2c1OC(C)(C)C2	none (no result: NALP1 inh, HDAC3 inh)
Cc1ccc(S(=O)(=O)NNC(=O)C(O)(c2ccccc2)c2ccccc2)cc1	none
Cn1c(-c2ccccc2O)cc2ccccc21	Efflux pump inh 0.2 | Yeast cmpd fluor inactive | Mdr1 pump inh inactive | CaCdr2 efflux inh inactive | CaCdr1 efflux inh inactive
COc1ccc(NC(=O)N2CCCC(c3ccccc3)C2)cc1 (centres undefined)	none
COc1ccc(N(C(=O)c2snc(C(N)=O)c2N)C(C(=O)NC2CCCCC2)c2ccc(F)cc2)c(OC)c1 (centres undefined)	none
Clc1ccc(-c2n[nH]c3c2CCC3)cc1Cl	Efflux pump inh 0.6 | Yeast cmpd fluor inactive | Mdr1 pump inh inactive | CaCdr2 efflux inh inactive | CaCdr1 efflux inh inactive
CC1CCN(Cc2nnnn2CCCC(=O)NCCc2cnn(C)c2)CC1	none
CC(CC(=O)Nc1ccccc1C(F)(F)F)c1ccccc1 (centres undefined)	none
CSc1nnnn1-c1ccc(C)c(Cl)c1	Efflux pump inh 14 | Yeast cmpd fluor inactive | Mdr1 pump inh inactive | CaCdr2 efflux inh inactive | CaCdr1 efflux inh inactive
COc1ccccc1-n1c(=O)c(C#N)c(-c2ccc([N+](=O)[O-])cc2)c2cc(C(=O)c3cc(F)ccc3O)cnc21	none
O=C(CNC1CCCCCC1)Nc1ccc(N2CCCC2)cc1	none
c1cc2c(cc1C1CCCCC1)c1c3n2CCCNC3CCC1 (centres undefined)	NALP1 inh 41.4, Efflux pump inh 95.4 | Yeast cmpd fluor inactive | Mdr1 pump inh inactive | CaCdr2 efflux inh inactive | CaCdr1 efflux inh inactive
CN1CCN(C(CNC(=O)c2ccc(Br)o2)c2ccc(F)cc2)CC1 (centres undefined)	none (no result: NALP1 inh)
O=C(O)c1ccc(N2C(=O)/C(=C/c3ccc(-c4ccc([N+](=O)[O-])cc4)o3)C=C2c2ccccc2)cc1	Efflux pump inh 4.7 | Yeast cmpd fluor 733.8 | Mdr1 pump inh inactive | CaCdr2 efflux inh active | CaCdr1 efflux inh inactive
CCCN1CCc2c(sc3nc(SCC)n(-c4ccc(OC)cc4)c(=O)c23)C1	none (no result: HDAC3 inh, Efflux pump inh)
COc1ccc(OC)c(NC(=O)C(C)Oc2ccc(Br)cc2)c1 (centres undefined)	none
Cc1cc(C)c(S(=O)(=O)NC2CC2)c(C)c1	none
Cc1nc(S(=O)(=O)Cc2ccc(Cl)cc2)nc2c1CCC2	Efflux pump inh 1.9 | Yeast cmpd fluor inactive | Mdr1 pump inh inactive | CaCdr2 efflux inh inactive | CaCdr1 efflux inh inactive
COc1ccc(C(C(=O)NC2CCCCC2)N(Cc2cccnc2)C(=O)c2snc(C(N)=O)c2N)cc1 (centres undefined)	none
CC(C)CC[n+]1ccccc1/C=C/c1ccc(N(C)C)cc1	Efflux pump inh 4.0 | Yeast cmpd fluor 955.1 | Mdr1 pump inh inactive | CaCdr2 efflux inh inactive | CaCdr1 efflux inh inactive
Cc1ncc([N+](=O)[O-])n1S(=O)(=O)c1cc(Cl)ccc1Cl	none

Screening results as filed in PubChem.
